# Laboratory results from ChEMBL document CHEMBL3988442, “University of Dundee, Small-Polar-MMV Screening Library” (2021).
# Among all 48,000 compounds or so, about 13,000 (27%) showed an effect of 50% or more. The list shows a part of the results.
# Test system: Wolbachia pipientis
# Experiment: Anti-Wolbachia Cell-Based Screen
# Format: functional
# Design: scale not given: in the data most compounds retested in dose-response had high values
# Conditions: 5 µM
row,SMILES,Percent Effect
1,CN(Cc1ccsc1)C(=O)c1cccc(S(=O)(=O)NC(C)(C)C)c1,0.007999%
2,Cn1cnc2c1C(COCC1CC1)CN(Cc1ccc3c(c1)OCO3)C2.O=C(O)C(F)(F)F.O=C(O)C(F)(F)F (configuration not stated),34.98%
3,O=C(NCCSCc1ccc(Br)s1)C1CCCN(C(=O)c2cccs2)C1 (configuration not stated),-11.8%
4,CC[C@H](C)Nc1ncc(-c2cccc(NC(=O)CNC)c2)cn1,114.1%
5,Cc1noc(C)c1C(=O)NCC1CCCCN1Cc1ccccc1 (configuration not stated),1.84%
6,COc1ccc(CN2CCC(C(N)=O)CC2)cc1SC(F)(F)F,0.6878%
7,O=C(NCCn1nc2ccccn2c1=O)c1cc(-c2ccccc2)[nH]n1,1.619%
8,O=C(NC1CC1)N1CC[C@H](OCC2CC2)[C@@H]1Cc1cccnc1.O=C(O)C(F)(F)F,-2.258%
9,NC1(C(=O)NCCC2CN(Cc3ccco3)CCO2)CCCC1 (configuration not stated),117.7%
10,COC(=O)c1cccc(C2CNCCN2C(C)=O)c1 (configuration not stated),103.9%
11,CC(C)N(C)S(=O)(=O)N(C)Cc1ccc2c(c1)OCCO2,98.7%
12,O=C1NCC2(CCCN(C(=O)Nc3cccc(-c4cscn4)c3)CC2)O1 (configuration not stated),-23.17%
13,Cc1nc(C)c(C(=O)N2CCc3c(Cl)cccc32)o1,-6.606%
14,Cc1cc(C(=O)NCCN2CCCCCC2)nn1C(C)(C)C,99.33%
15,N[C@H]1CCCN(C(=O)c2cnc(COc3ccccc3)nc2O)C1,-11.28%
16,O=C(O)CN(C(=O)c1ccccc1)[C@H]1C[C@H]2CCOC[C@H]2C1,112.1%
17,CC(=O)c1ccc(NC(=O)C(NC(=O)Nc2ccccc2)C(C)C)cc1 (configuration not stated),128.1%
18,Cc1ccc(N2CCC3(CC2)CNC(=O)CO3)nn1.O=C(O)C(F)(F)F,10.91%
19,O=C(NC1CC1)C1(Cc2cc(-c3ccc(F)cc3F)no2)CCOCC1,116.7%
20,N#Cc1cccc(CN2C[C@@H](NC(=O)C3CC3)[C@H]3OCCC[C@H]32)c1,101.9%
21,CCc1cc(NC(=O)C2CCCN(C(=O)NCC(C)C)C2)[nH]n1 (configuration not stated),96.52%
22,CC(C)n1[nH]c(=O)c2c1NC(=O)CC2c1ccc2ncccc2c1 (configuration not stated),8.497%
23,CCS(=O)(=O)CCNC1CCN(c2nc3ccc(Cl)cc3s2)CC1,-46.95%
24,O=C(NC1CCC(N2C(=O)CCC2=O)CC1)c1c[nH]c2ccccc12 (configuration not stated),-1.536%
25,CN(C)C(C(=O)Nc1nccs1)c1c(F)cccc1Cl (configuration not stated),-1.745%
26,O=C(CCCC1CCCC1)NS(=O)(=O)CC1CC1,4.87%

row,SMILES,Percent Effect
1,CCCNC(=O)C1CCCN(Cc2ccc(-n3cncn3)c(C)c2)C1 (configuration not stated),5.039%
2,CN(CC(=O)Nc1cc(C(F)(F)F)c[nH]c1=O)Cc1ccccc1,-11.84%
3,COc1cccnc1NC(=O)COc1ccc(F)cc1F,10.02%
4,CCOCc1ccccc1NC(=O)NCC(c1cnn(C)c1)N(C)C (configuration not stated),-8.458%
5,COCCN(Cc1ccc(F)cc1Cl)C(=O)c1cc(C)no1,3.523%
6,CSCC(C)(O)CNc1ccccn1 (configuration not stated),-2.267%
7,Fc1cnc(N2CC[C@@H](N3CCOCC3)[C@@H]2Cc2ccccc2)nc1,-1.587%
8,Cc1nc(CN2CCCC(N(C)Cc3nc(CC(C)C)no3)C2)no1 (configuration not stated),-5.621%
9,CCCn1nnc2c(sc3nc(N4CCOCC4)c4c(c32)CCC4)c1=O,106.2%
10,CC(=O)c1cccc(OC(C)C(=O)Nc2cnn(CCN(C)C)c2)c1 (configuration not stated),-1.957%
11,N#Cc1cccnc1N1CCCC(CO)(Cc2cccc(Cl)c2)C1 (configuration not stated),-4.475%
12,Cc1ncc(CNc2cnccc2CO)s1,7.83%
13,Cc1nnc(CN(C)CC(=O)N2CCCC(C(F)(F)F)C2)n1C (configuration not stated),-17.87%
14,N#CCCN(CCC#N)C(=O)c1cccc(N2CCNC2=O)c1,-11.85%
15,CN(C)C(Cn1ccnc1-c1nccn1C)c1ccccc1Cl (configuration not stated),-33.34%
16,O=C(C1CCOC1)N1C[C@@H]2CCN(C(=O)c3cscn3)[C@@H]2C1 (some centres not stated),85.3%
17,O=C(NCC1COCc2c(-c3cccnc3)nnn2C1)c1cccs1.O=C(O)C(F)(F)F (configuration not stated),-12.79%
18,CC1CCCN1Cc1cccc(C(=O)Nc2ccc3[nH]c(=O)oc3c2)c1 (configuration not stated),1.459%
19,CNc1cc(C2CCCN2C(=O)CCc2ccccc2F)ccn1 (configuration not stated),87.66%
20,O=C(Cc1cccnc1)N1CCC2(CC1)CCN(C1CCOCC1)C2.O=C(O)C(F)(F)F.O=C(O)C(F)(F)F,-0.7381%
21,O=C(Nc1ccc(N2CCCCC2)cn1)C1CCCN1C(=O)C1CC1 (configuration not stated),5.13%
22,CNc1cccc(C2CCN(C(C)=O)CC2)n1,105.5%
23,CCn1ccnc1CN1CCN(CC(=O)NC(=O)NC2CC2)CC1,-16.24%
24,CCn1nnc2c1C(COC)CN(C(=O)Cc1cccs1)C2 (configuration not stated),-3.417%
25,COc1ccc(OCC(=O)NC(C)c2ccccc2)c(C(=O)O)c1 (configuration not stated),-7.994%
26,O=C(NCC1CCCN(Cc2cccc3nonc23)C1)c1ccc[nH]1 (configuration not stated),22.2%

row,SMILES,Percent Effect
1,COc1cc(C)nc(N2CCN(C(C)c3nc(C)no3)CC2)n1 (configuration not stated),-6.748%
2,CS(=O)(=O)NC1CCN(C(=O)c2ccc(F)cc2)CC1,22.77%
3,Cc1cc(C(F)(F)F)cc(N2CCC3(CCC(=O)N(CCO)C3)CC2)n1,8.685%
4,CN1CCN(C(=O)Cc2ccsc2)Cc2cccnc21.O=C(O)C(F)(F)F,-3.335%
5,CC(NC(=O)N1CCC2(C1)OCCO2)c1cccc(Cl)c1 (configuration not stated),-15.89%
6,Cc1nc(CC(=O)NCCNc2nccc(C(F)(F)F)n2)cs1,-6.146%
7,CC(C)N1CCC2(CCCN(C(=O)c3cncn3C)C2)CC1.O=C(O)C(F)(F)F,0.429%
8,Cc1noc(C)c1CN(C)C(=O)C1CCCN1S(N)(=O)=O (configuration not stated),1.482%
9,O=C(NCCNc1ncccn1)N1CCSCC1,-3.552%
10,Cc1nnc(NC(=O)NCc2cc(F)cc(F)c2)s1,4.254%
11,CN(C)c1nccc(C2CCN(c3ncccn3)CC2)n1,131.2%
12,COc1cccc(CNc2c(C)cnc3c2c(=O)n(C)c(=O)n3C)c1,-20.05%
13,Cc1ccc2[nH]c([C@H]3CCN(CC4CCCCC4)C3)nc2c1,2.151%
14,CC(C)(C)OC(=O)Cn1nc(C2CC2)cc(C(F)(F)F)c1=O,2.885%
15,CC(=O)c1cc(CN2C[C@@H](NS(=O)(=O)N(C)C)[C@H](C(C)C)C2)cs1,-2.035%
16,Cc1ccc(CN2C[C@@H]3CN(CC4CCOCC4)CCO[C@@H]3C2)s1.O=C(O)C(F)(F)F.O=C(O)C(F)(F)F,-6.305%
17,c1cnn(CC2CN(Cc3noc(C4CC4)n3)CCO2)c1 (configuration not stated),-0.1842%
18,Nc1cc(-c2cccc3ccnn23)ccn1,-7.377%
19,O=C(CN1CCN(c2ncnc3c2CCNCC3)CC1)N1CCCCC1,-2.249%
20,C=C(C)COc1cccc(C(=O)NCCCc2nnn[nH]2)c1,109%
21,O=C(c1ccco1)N1C(CO)[C@]2(O)CC[C@H]1CC2 (some centres not stated),85.33%
22,Cc1cc(CN(C)c2nc(-c3ccco3)nc3c2CCN(C)CC3)on1,70.19%
23,O=C1CCC(C(=O)N2CCOC(Cc3ccc(F)cc3)C2)=NN1 (configuration not stated),-6.141%
24,CN(C)c1ccc(CN2CCC(C(O)Cc3ccccc3)CC2)cn1 (configuration not stated),1.983%
25,CCNC(=O)N(C)C(c1cccnc1)C(C)C (configuration not stated),-2.757%
26,Cc1cc(=O)n(CCNS(=O)(=O)c2ccc(F)c(Cl)c2)cn1,79.22%

row,SMILES,Percent Effect
1,Cc1ccc(C(NC(=O)[C@H]2CC[C@@H](O)CC2)c2cccnc2)cc1C (some centres not stated),-7.536%
2,CCc1nc(NS(=O)(=O)c2cc(C)ccc2F)no1,7.249%
3,Cc1ncsc1-c1nnc(C2CCN(CC3CCCCC3)CC2)o1,-4.118%
4,CC(C)CNC(=O)C1=NOC2(CCN(Cc3ccc(C(C)C)cc3)C2)C1 (configuration not stated),105.9%
5,Cc1ccc2c(c1)C(NC(=O)N(C)C)CC21CCN(C(C)C)CC1.O=C(O)C(F)(F)F (configuration not stated),100.3%
6,CC(C)Oc1ccc(C(=O)NCc2ccnc(N3CCCC3)c2)cn1,1.854%
7,COCCn1ccc(NCc2scnc2C)n1,1.852%
8,CN(Cc1ncnn1C)C(=O)c1ccccc1NCc1ccccc1,-8.23%
9,Cc1nc(C)c(C)c(N(C)CCCc2nccn2C)n1,1.22%
10,Cc1[nH]c(-c2ccccc2)nc1C(=O)N1CCC2(CCCO2)CC1,-0.5796%
11,CCOC(=O)c1ccc(NC(=O)c2c(O)nc3c(c2O)CCCC3)cc1,115.5%
12,Cc1cc(C)c2c(N3CCC(C(=O)N4CCOCC4)CC3)ncnc2n1,125.4%
13,CCc1cn[nH]c1C1CCN(C(=O)c2cc(C#N)c(=O)[nH]c2C)CC1,0.2267%
14,CC(C)Cc1cc(NC(=O)N2CCC(Oc3cccnc3)C2)n(C)n1 (configuration not stated),-4.031%
15,O=C(c1cc[nH]n1)N1CCCC(c2cccc(-n3ccnc3)n2)C1 (configuration not stated),-0.007784%
16,CN(CCN1CCCCCC1)C(=O)c1c(O)cccc1O,-5.64%
17,CC(C)C(=O)NC1COC2(CCN(C(=O)c3cccnc3)CC2)C1 (configuration not stated),16.59%
18,CC(=O)N1CCCC(Cc2cncc(Br)c2)C1 (configuration not stated),130.8%
19,CCN1CC(O)CN(C(=O)c2cccc(C(F)(F)F)c2)CC1=O (configuration not stated),106.7%
20,CC(C)N(C)S(=O)(=O)N1CCCC1CC(=O)c1cccs1 (configuration not stated),9.795%
21,CC[C@H](C)Nc1nccc(-c2cnc3sccn3c2=O)n1,96.29%
22,Cc1ccccc1-n1cc(-c2ccnc(N[C@@H](CO)C(C)C)n2)cn1,-0.1007%
23,Cc1noc(C)c1C(=O)Nc1ccc2ncn(CC(C)C)c(=O)c2c1,120.5%
24,CCOc1ccc(C#N)cc1NCc1cc(C)on1,-2.452%
